High-throughput results deposited in PubChem by several laboratories.
Rows were chosen to be rich in hits. Some 0.82% of all compounds tested hit in one or more screens of this group.
Keap1-Nrf2 PPI = Keap1-Nrf2 (human) interaction inhibition | Q14145 | Keap1 Kelch-Nrf2 peptide fluorescence polarization, 1536-well | inhibition, % at 9.4 µM | actives 0.15% (n = 340,000) | AID 504523; in the data active = inhibition above about 12%;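 also: human Keap1 Kelch domain with fluorescein labeled Nrf2 9mer peptide probe; higher means more block of Keap1 binding to Nrf2 peptide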
Cardiac RTF inh = cardiac RTF calcium desensitization; inhibition, % at 7.15 µM; AID 493244; actives 0.12% (n = 340,000); P19429+P45379; IANBD-labeled cardiac RTF, Ca2+ fluorescence;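 active = inhibition above the mean inhibition of all tested compounds plus 3 SD, cut at about 17% in these data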;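 also: assay run at fixed EC70 calcium of 1.6 mM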
C-LANA FP = KSHV C-LANA DNA binding inhibition; MBP-C-LANA/FAM-LBS DNA binding, fluorescence polarization; inhibition, % at 9 µM; actives 0.078% (n = 340,000);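 active = highest replicate inhibition at or above 60% at 9 µM, even if other replicates fall short; inactive = all replicates below 60% inhibition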
cardiac RTF act = increases calcium sensitivity of human cardiac regulated thin filaments. activation, % at 7.2 µM. P19429+P45379. actives 0.24% (n = 340,000). IANBD-labeled TnC RTF fluorescence at EC20 calcium; 0% EC20 calcium, 100% full calcium;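 active = activation above the mean over all tested compounds plus 3 SD, cut at about 30% in these data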;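 also: rise in fluorescence read as greater calcium sensitivity of cardiac thin filaments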
E coli Lon inh = inhibits E. coli Lon protease; purified E. coli Lon protease, fluorescence polarization; inhibition, % at 7.94 µM; actives 0.42% (n = 360,000); in the data active = inhibition above about 13%, passing the limit was not always enough
eLon confirm = E. coli Lon inhibition confirmation. shares compounds with E coli Lon inh. purified E. coli Lon, fluorescence polarization. inhibition, % at 7.94 µM. actives 31% (n = 1,400). AID 602230; in the data active = inhibition above about 16%
Large screens that a line does not name were inactive (follow-up assays come after a bar, where shown).

Cc1ccc(OCCNC(=O)c2cc(C3CC3)nc3c2cnn3C(C)C)cc1	E coli Lon inh active | eLon confirm inactive
Brc1ccc(-c2cnnc(N3CCCC3)n2)cc1	cardiac RTF act 79.3, E coli Lon inh 22.5 | eLon confirm inactive
Cc1ccc(S(=O)(=O)NCc2ccc3c(c2)cc(C)n3C)cc1	E coli Lon inh 16.3 | eLon confirm inactive
COc1ccc2cnnc(SCC(=O)Nc3ccccc3)c2c1OC	none
O=C(NNC(=O)c1n[nH]c(=O)c2ccccc12)c1ccc(Br)cc1	none
COc1ccc(N2CCN(C(=O)COC(=O)CSc3ccccc3)CC2)cc1	none
COc1ccc(CC(N)c2csc(Nc3ccc(S(C)(=O)=O)cc3)n2)cc1 (stereo not given)	none (no result: Keap1-Nrf2 PPI, Cardiac RTF inh, C-LANA FP, cardiac RTF act)
CCOC(=O)N1CCN(C(=O)C2CCN(C(=O)c3ccccc3C)CC2)CC1	none
CCOc1ccc(C(=O)N/N=C/c2ccc(-c3ccc(S(=O)(=O)Nc4ncccn4)cc3)o2)cc1	none
CN1C=CC2=C(C#N)C(N)C(C#N)(C#N)C(c3ccccc3)C2C1 (stereo not given)	cardiac RTF act 40, E coli Lon inh 17 | eLon confirm inactive
Cc1cc2cc(CNC(=S)Nc3ccc(OC(F)F)cc3)ccc2n1C	E coli Lon inh 14.9 | eLon confirm inactive
CNC(=O)c1ccc(CN(C)CC(=O)Nc2ccccc2C(=O)NC2CC2)cc1	none
CCOc1ccc(S(=O)(=O)N2CCCC(C(=O)NCc3cccnc3)C2)cc1Cl (stereo not given)	none
CC(=O)Nc1cc(-c2ccccc2N(C)C)cn2c(-c3ccc(S(C)(=O)=O)cc3)cnc12	E coli Lon inh active (no result: Keap1-Nrf2 PPI, Cardiac RTF inh, C-LANA FP, cardiac RTF act) | eLon confirm 55
CCOc1ccccc1C1C(C#N)=C(N)Oc2n[nH]c(CC)c21 (stereo not given)	none
N#Cc1ccc(CC(=O)c2ccccc2)[nH]c1=O	E coli Lon inh 25 | eLon confirm inactive
CCCCN1C(=O)C(=O)N(CC(=O)N2CCc3ccccc32)C1=O	E coli Lon inh 17 | eLon confirm inactive
O=C(NNC(=O)c1ccccc1-n1cccc1)c1cncc(Br)c1	E coli Lon inh 37.9 | eLon confirm inactive
Cc1onc(-c2c(F)cccc2Cl)c1C(=O)ONC(=O)c1ccco1	E coli Lon inh 17.3 | eLon confirm inactive
COc1cc(NC(=O)CSc2nc3c(c(=O)[nH]2)CCCC3)cc(OC)c1OC	E coli Lon inh 16 | eLon confirm inactive
N#Cc1cccc(NC(=O)c2cc(C3CCCCN3C(=O)c3cccs3)on2)c1 (stereo not given)	E coli Lon inh 15.4 (no result: Keap1-Nrf2 PPI, Cardiac RTF inh, C-LANA FP, cardiac RTF act) | eLon confirm inactive
COc1cccc(-c2noc(CCC(=O)NCCc3ccccc3)n2)c1	none
Cc1oc2ccc(Br)cc2c(=O)c1-c1nn[nH]n1	E coli Lon inh 20.7 | eLon confirm inactive
Cc1occc1C(=O)N1CCN(S(=O)(=O)c2ccccc2)CC1	none
CC1=NN(C(N)=S)C(=O)C1N=Nc1ccccc1O (stereo not given)	E coli Lon inh 19 | eLon confirm 26
Cc1onc(-c2ccccc2Cl)c1C(=O)NCc1ccc2c(c1)cc(C)n2C	E coli Lon inh 35.9 | eLon confirm inactive
CCCCN1/C(=C/c2ccc3ccccc3[n+]2CC)Sc2ccccc21	none (no result: Cardiac RTF inh, cardiac RTF act)
O=C(NCc1ccccc1)Nc1cccn(Cc2cccc(F)c2)c1=O	none
CCN(CC)c1c(C)nc2ccc(C(=O)NCc3ccc4c(c3)OCO4)cn12	none (no result: Keap1-Nrf2 PPI, Cardiac RTF inh, C-LANA FP, cardiac RTF act)
COc1ccc(Nc2cccc3ccccc23)cc1	E coli Lon inh 83.7 | eLon confirm inactive
COCCN(C(=O)COC(=O)c1ccc(Br)o1)c1c(N)n(Cc2ccccc2)c(=O)[nH]c1=O	none (no result: Keap1-Nrf2 PPI, Cardiac RTF inh, C-LANA FP, cardiac RTF act)
COc1ccc(NC2CCCN(C(=O)CN3CCOC3=O)C2)cc1 (stereo not given)	none
Cc1cc2cc(CNC(=O)Nc3ccc(Cl)c(Cl)c3)ccc2n1C	E coli Lon inh 22.6 | eLon confirm inactive
Nc1nc(N)nc(-c2cccc(Cl)c2Cl)n1	none
